# ± gives the standard deviation.
# Experiments:
# Test in all cases: peptide microarray binding signal (635 nm), min-max normalized on array (fraction of array maximum); higher = stronger binding
# [1] = molecular target: T1, HaloTag-ATRX ADD domain (163-292)
# T1 chain: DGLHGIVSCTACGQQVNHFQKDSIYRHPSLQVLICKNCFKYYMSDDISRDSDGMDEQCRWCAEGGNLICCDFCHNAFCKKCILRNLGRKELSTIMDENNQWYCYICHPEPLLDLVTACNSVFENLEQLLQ
# How it was run: (§1)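 Binding signal is the mean intensity of triplicate spots, min-max scaled within each library. Histone 13-mer peptide–cellulose conjugates were spotted in triplicate on nitrocellulose with a Cy3 tracer and blocked overnight at 4°C. Probing lasted 1 h at 4°C, either with biotin-labelled HaloTag reader fusions (10 nM to 1 μM) and streptavidin-Alexa Fluor 647 or with rabbit histone antibodies (1:10,000 to 1:2,000) and anti-rabbit Alexa 647. An Axon GenePix 4000B read signal at 635 nm and misprints at 532 nm.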
# [2] = molecular target: HaloTag-ING2 PHD (mouse Ing2 200-280)
# How it was run: as §1
# [3] = molecular target: anti-H3K4me3 antibody ab8580
# How it was run: as §1
# [4] = molecular target: anti-H3K9me3 antibody ab8898
# How it was run: as §1
# [5] = peptide region: H4 1-13, binder concentration: 1:2,000 dilution
# [6] = peptide region: H4 1-13, binder concentration: 1:10,000 dilution
# [7] = peptide region: H3 112-124, peptide modifications: H3K115me3 H3R116me2s, binder concentration: 1:2,000 dilution
# [8] = peptide region: H3 112-124, peptide modifications: H3K115me3 H3R116me2s, binder concentration: 1:10,000 dilution
# [9] = peptide region: H3 112-124, peptide modifications: H3K115me2 H3R116me2s, binder concentration: 1:2,000 dilution
# [10] = peptide region: H3 112-124, peptide modifications: H3K115me2 H3R116me2s, binder concentration: 1:10,000 dilution
# [11] = peptide region: H3 112-124, peptide modifications: H3K115me3 H3K122ac, binder concentration: 1:2,000 dilution
# [12] = peptide region: H3 112-124, peptide modifications: H3K115me3 H3K122ac, binder concentration: 1:10,000 dilution
# [13] = peptide region: H3 112-124, peptide modifications: H3K122ac, binder concentration: 1:2,000 dilution
# [14] = peptide region: H3 112-124, peptide modifications: H3K122ac, binder concentration: 1:10,000 dilution
binder,measurement,setting,value
SGRGKGGKGLGKG [H4 1-13 S G R G K G G K G L G K G],peptide microarray binding signal,"[1]; peptide region: H4 1-13, binder concentration: 50 nM",0.00834 ± 0.00028
same,peptide microarray binding signal,"[1]; peptide region: H4 1-13, binder concentration: 500 nM",0.018 ± 0.0011
same,peptide microarray binding signal,"[2]; peptide region: H4 1-13, binder concentration: 10 nM",0.0037 ± 0.00019
same,peptide microarray binding signal,"[2]; peptide region: H4 1-13, binder concentration: 100 nM",0.00928 ± 0.00099
same,peptide microarray binding signal,[3]; [5],0.000189 ± 2e-06
same,peptide microarray binding signal,[3]; [6],0.00417 ± 0.00056
same,peptide microarray binding signal,[4]; [5],0.00211 ± 0.00074
same,peptide microarray binding signal,[4]; [6],0.00306 ± 0.00014
IHAKRVTIMPKDI [H3 112-124 I H A Kme3 Rme2s V T I M P K D I],peptide microarray binding signal,"[1]; peptide region: H3 112-124, peptide modifications: H3K115me3 H3R116me2s, binder concentration: 50 nM",0.00351 ± 6.2e-05
same,peptide microarray binding signal,"[1]; peptide region: H3 112-124, peptide modifications: H3K115me3 H3R116me2s, binder concentration: 500 nM",0.00576 ± 0.00044
same,peptide microarray binding signal,"[2]; peptide region: H3 112-124, peptide modifications: H3K115me3 H3R116me2s, binder concentration: 10 nM",0.0107 ± 0.00099
same,peptide microarray binding signal,"[2]; peptide region: H3 112-124, peptide modifications: H3K115me3 H3R116me2s, binder concentration: 100 nM",0.0126 ± 0.0027
same,peptide microarray binding signal,[3]; [7],0.00608 ± 0.0018
same,peptide microarray binding signal,[3]; [8],0.0069 ± 0.00085
same,peptide microarray binding signal,[4]; [7],0.0055 ± 0.00076
same,peptide microarray binding signal,[4]; [8],0.00386 ± 0.00058
IHAKRVTIMPKDI [H3 112-124 I H A Kme2 Rme2s V T I M P K D I],peptide microarray binding signal,"[1]; peptide region: H3 112-124, peptide modifications: H3K115me2 H3R116me2s, binder concentration: 50 nM",0.006426 ± 2.2e-05
same,peptide microarray binding signal,"[1]; peptide region: H3 112-124, peptide modifications: H3K115me2 H3R116me2s, binder concentration: 500 nM",0.00905 ± 0.00055
same,peptide microarray binding signal,"[2]; peptide region: H3 112-124, peptide modifications: H3K115me2 H3R116me2s, binder concentration: 10 nM",0.0113 ± 0.0004
same,peptide microarray binding signal,"[2]; peptide region: H3 112-124, peptide modifications: H3K115me2 H3R116me2s, binder concentration: 100 nM",0.0135 ± 0.00076
same,peptide microarray binding signal,[3]; [9],0.00383 ± 0.0002
same,peptide microarray binding signal,[3]; [10],0.00462 ± 0.00022
same,peptide microarray binding signal,[4]; [9],0.00335 ± 0.00032
same,peptide microarray binding signal,[4]; [10],0.00236 ± 3.7e-05
IHAKRVTIMPKDI [H3 112-124 I H A Kme3 R V T I M P Kac D I],peptide microarray binding signal,"[1]; peptide region: H3 112-124, peptide modifications: H3K115me3 H3K122ac, binder concentration: 50 nM",0.00408 ± 6.9e-05
same,peptide microarray binding signal,"[1]; peptide region: H3 112-124, peptide modifications: H3K115me3 H3K122ac, binder concentration: 500 nM",0.00905 ± 0.0013
same,peptide microarray binding signal,"[2]; peptide region: H3 112-124, peptide modifications: H3K115me3 H3K122ac, binder concentration: 10 nM",0.0419 ± 0.0077
same,peptide microarray binding signal,"[2]; peptide region: H3 112-124, peptide modifications: H3K115me3 H3K122ac, binder concentration: 100 nM",0.0725 ± 0.024
same,peptide microarray binding signal,[3]; [11],0.0222 ± 0.0067
same,peptide microarray binding signal,[3]; [12],0.0228 ± 0.0068
same,peptide microarray binding signal,[4]; [11],0.0259 ± 0.0045
same,peptide microarray binding signal,[4]; [12],0.0117 ± 0.0018
IHAKRVTIMPKDI [H3 112-124 I H A K R V T I M P Kac D I],peptide microarray binding signal,"[1]; peptide region: H3 112-124, peptide modifications: H3K122ac, binder concentration: 50 nM",0.002508 ± 1.9e-05
same,peptide microarray binding signal,"[1]; peptide region: H3 112-124, peptide modifications: H3K122ac, binder concentration: 500 nM",0.00729 ± 0.0012
same,peptide microarray binding signal,"[2]; peptide region: H3 112-124, peptide modifications: H3K122ac, binder concentration: 10 nM",0.00328 ± 0.00025
same,peptide microarray binding signal,"[2]; peptide region: H3 112-124, peptide modifications: H3K122ac, binder concentration: 100 nM",0.00475 ± 0.0007
same,peptide microarray binding signal,[3]; [13],0.00113 ± 0.00025
same,peptide microarray binding signal,[3]; [14],0.00137 ± 0.00013
same,peptide microarray binding signal,[4]; [13],0.000483 ± 2.4e-05
same,peptide microarray binding signal,[4]; [14],0.000692 ± 7.3e-06
